Compound activity as filed in PubChem BioAssay.
Only some compounds are listed: those with a hit (about 19% of all), similar ones and a draw of the others.
IL-1B inflam inh = inflammasome signaling inhibition, IL-1 beta readout; THP-1 LPS/ATP IL-1B secretion, AlphaLISA, 16 h; active compounds read low; activity change, % at 57.5 µM; 360,000 compounds, 4.7% hits; in the data active means activity change below about -50%; inconclusive means mostly about -30% to -49%; further: on the % scale 0 is the no-effect control and ±100 the full control effect
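Secreted IL-1B measured by AlphaLISA bead assay after 16 h compound exposure of THP-1 cells; compounds (final up to 57.5 uM) added 1 h before LPS (250 ng/mL) and ATP (1.25 mM) stimulation; lower signal means less secretion.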
DT40 TDP1 CPT = DT40-hTDP1 cell growth loss with CPT. chicken DT40 Tdp1-/-;hTDP1 cells + 20 nM CPT, ATP luminescence, 48 h. Potency, µM (series often up to 46.2 µM), inactives show at the top dose activity change, negative = growth inhibition, most hits filed as inhibitors. 420,000 compounds, 12% hits; further: potency means the concentration at half of the fitted maximal effect; on the % scale 0 is the no-effect control and ±100 the full control effect; nearly all actives have a fitted effect of over 55% in size
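Chicken DT40 Tdp1-/- cells complemented with human TDP1, 400 cells/well, exposed to compounds plus 20 nM camptothecin for at least 48 h at 37 C; viability read as ATP content by CellTiter-Glo luminescence.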
TGFb inhibitor = inhibitors of TGF-b signaling | HepG2 CAGA-GFP TGF-b/SMAD3 reporter, GFP fluorescence, 18 h; TGF-beta stimulated, 500 pg/mL final | Potency, µM (doses to about 46.1 µM), for the others: top-dose activity, negative = inhibition, usual class: inhibitors | 410,000 compounds, 1.2% hits | AID 588855; further: potency means the concentration at half of the fitted maximal effect; on the % scale 0 is the no-effect control and ±100 the full control effect; nearly all actives have a fitted effect of over 65% in size
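HEPG2 CAGA-GFP cells (1000/well, DMEM with 1% FBS) were pre-incubated 2 h at 37 degrees C, given compound by pin tool, then stimulated with TGF-beta at 500 pg/mL final for 18 h before per-cell GFP fluorescence imaging.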
S-ASM inh = inhibitors of human secretory acid sphingomyelinase | placental ASM, HMU-PC fluorogenic substrate, 60 min | Potency, µM (series often up to 57.5 µM), for the others: at the highest dose activity change, negative = inhibition, usual class: inhibitors | 340,000 compounds, 0.006% hits | AID 504937; further: potency means the concentration at half of the fitted maximal effect
Target sequence (P17405 47-631 limits assumed): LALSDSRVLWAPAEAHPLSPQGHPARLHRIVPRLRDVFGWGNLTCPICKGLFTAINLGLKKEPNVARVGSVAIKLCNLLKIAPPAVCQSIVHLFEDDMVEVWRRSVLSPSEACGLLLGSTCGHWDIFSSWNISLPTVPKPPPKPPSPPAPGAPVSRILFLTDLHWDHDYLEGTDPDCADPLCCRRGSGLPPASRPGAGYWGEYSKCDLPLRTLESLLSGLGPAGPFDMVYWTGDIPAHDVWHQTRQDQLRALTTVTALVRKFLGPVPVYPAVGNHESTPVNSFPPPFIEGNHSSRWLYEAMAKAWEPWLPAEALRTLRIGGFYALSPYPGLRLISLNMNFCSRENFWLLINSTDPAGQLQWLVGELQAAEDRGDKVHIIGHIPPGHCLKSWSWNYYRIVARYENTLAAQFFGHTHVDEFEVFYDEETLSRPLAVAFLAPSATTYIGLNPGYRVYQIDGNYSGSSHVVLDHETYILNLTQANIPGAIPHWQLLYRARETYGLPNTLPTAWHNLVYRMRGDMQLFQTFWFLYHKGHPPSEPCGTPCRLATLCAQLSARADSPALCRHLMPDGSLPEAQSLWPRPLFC
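HMU-PC0 cleavage (9 uM final) by human placental ASM, 60 min at 37 °C following 10 min compound exposure at RT; stopped at pH 10, fluorescence Ex 386/Em 447 nm.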
HepG2 tox = counter-screen for TGF-b inhibitors: cytotoxicity in HepG2 cells | AID 588856 | 410,000 compounds, 0.76% hits | HepG2 CAGA-GFP viability, ATP luminescence, 18 h | Potency, µM (series often up to 46.1 µM), inactives show at the top dose activity change, negative = cytotoxicity, actives largely listed as cytotoxic; further: potency means the concentration at half of the fitted maximal effect
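CellTiter-Glo luminescence gave cytotoxicity after 18 hours at 37 degrees C. The cells were HepG2 CAGA-GFP in 1% FBS DMEM, stimulated with 500 pg/mL TGF-beta after compound addition. %Activity was normalised to no-cell wells (complete cell-killing) and DMSO (no toxicity), and curves were fitted and classified.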
TDP1 cell noCPT = qHTS for Inhibitors of human tyrosyl-DNA phosphodiesterase 1 (TDP1): qHTS in cells in absence of CPT | DT40 Tdp1-/- hTDP1 cells, no CPT, ATP luminescence, 48 h | 420,000 compounds, 15% hits | Potency, µM (titrated, usually from 46.2 µM), without a hit: at the highest dose activity change, negative = growth inhibition, actives largely listed as inhibitors; further: potency means the concentration at half of the fitted maximal effect; on the % scale 0 is the no-effect control and ±100 the full control effect; nearly all actives have a fitted effect of over 55% in size
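Readout: luminescence from CellTiter-Glo after 30 min in the dark at RT. Cells: DT40 Tdp1-/- with stable hTDP1, 400/well. Exposure: compounds alone, ≥48 hr, 37 °C.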
Numbers without * were called inactive; i = inactive; u = inconclusive; x = no result given; [ ] = remark or other dose. Unless noted, the call rests on the fitted dose curve; in most records, active means well fitted curve in the direction sought with a large enough effect; inconclusive means small, poorly fitted or top-dose-only effect, or another doubt; inactive means no such curve, though single readings can be large; an effect the other way counts as inactive or inconclusive.

SMILES	IL-1B inflam inh	DT40 TDP1 CPT	TGFb inhibitor	S-ASM inh	HepG2 tox	TDP1 cell noCPT
Cc1cccc(NC(=O)c2onc3c2CCCC3)n1	-3.5	9.2µM*	11.1%	-0.3%	-97.7%	u
CC1CN(C(=O)c2ccccc2OCc2ccc(Cl)cc2Cl)CC(C)O1 (centres undefined)	-2.8	16.4µM*	-27.7%	0.8%	-26.8%	3.66µM*
CC1C(=O)N(Cc2cn(CCC3OCCO3)nn2)CCS(=O)(=O)N1Cc1ccc(-c2cccc(N(C)C)c2)cc1 (centres undefined)	-6.4	9.2µM*	10.1%	x	-20.7%	16.4µM*
CN1CCN(C2CN(C3CCCC3)S(=O)(=O)C2)CC1 (centres undefined)	17.1	-1.1%	2.3%	x	-1.8%	1.6%
Cc1c(C(=O)Nc2nc3ccccc3[nH]2)oc2ccccc12	16.7	20.6µM*	-12.3%	-0.9%	-42.8%	23.1µM*
CC(=O)c1ccc(N(CC(=O)Nc2cc(C)on2)S(=O)(=O)c2ccc(C)cc2)cc1	-8.4	-16.2%	17.6%	0.2%	-0.8%	u
Cc1nc(SCC(=O)Nc2nsc(-c3ccc(C(C)(C)C)cc3)n2)c2c3c(sc2n1)CCCC3	x	0.9%	-12.9%	x	-1.6%	u
CN(C)Cc1ccccc1-c1cc(-n2ccnc2)ncn1	x	-28.6%	x	x	x	-27.8%
CC(C)CCNS(=O)(=O)c1ccc(N2CCCCS2(=O)=O)cc1	x	11.6µM*	u	x	-53.2%	9.2µM*
CCOC(=O)c1ccc(N2C(=O)c3n[nH]c(C)c3C2c2ccccc2OC)cc1 (centres undefined)	x	16.4µM*	u	x	-41.1%	18.4µM*
Cc1cccc(-c2nc3c4ccccc4nc(NCc4ccccc4Cl)n3n2)c1	x	0.8%	3.0%	x	0.4%	-15.5%
CCNC(=O)Nc1ccc2c(c1)c(=O)n(C)n2CC=C(C)C	12.2	-17.7%	-1.2%	x	-18.9%	-5.2%
CCC(C)NS(=O)(=O)c1ccc(N2CCCCS2(=O)=O)cc1 (centres undefined)	x	u	-31.5%	x	-10.6%	u
CCn1c(SC(C)C(=O)Nc2nccs2)nnc1-c1ccncc1 (centres undefined)	-5.4	1.0%	1.9%	4.6%	-12.3%	-0.5%
COc1ccc(C2CC(c3ccccc3)=NN2c2ccc(N)cc2)cc1 (centres undefined)	u	u	-9.0%	112.3%	-19.3%	20.6µM*
CC1(O)CC(c2ccc(Cl)cc2)=NN1C(=O)c1ccc([N+](=O)[O-])cc1 (centres undefined)	-88.5*	20.6µM*	u	-14.4%	-37.9%	18.4µM*
CCc1ccc(-c2cnc3nc[nH]c(=O)c3n2)cc1	-2.3	1.4%	-0.4%	i	4.8%	u
O=C(/C=C(\c1ccc(Cl)cc1)n1cncn1)c1ccc(Cl)cc1	-57.3*	u	23.3%	4.7%	-16.8%	16.4µM*
CN(Cc1cc(Cl)cc(Cl)c1O)Cc1c(O)ccc2ccccc12	-96.1*	u	u	8.6%	-48.3%	u
Cc1cc(C)cc(OCC(=O)N(Cc2ccc(N(C)C)cc2)C2CCS(=O)(=O)C2)c1 (centres undefined)	-16.5	2.9%	20.5%	-3.3%	-2.3%	-24.8%
O=c1[nH]c(SCc2ccccc2)nc2c1CCCC2	x	u	1.3%	x	-2.4%	u
CCc1ccc(C(CNC(=O)c2ccc3c(=O)n(-c4ccccc4F)c(=S)[nH]c3c2)N(C)C)cc1 (centres undefined)	-81.6*	u	-20.5%	45.9%	-16.0%	23.1µM*
O=S(=O)(NNc1cccc(Cl)n1)c1ccc(Cl)cc1	26.0	-22.7%	-8.7%	0.2%	-11.0%	-1.6%
COc1cccc(C(=O)c2cn(CC(=O)Nc3cccc(C(F)(F)F)c3)c3nc(C)ccc3c2=O)c1	x	-5.0%	-25.8%	x	-11.3%	u
CC(C)=CCn1c2ccc(NC(=O)NCc3ccc(F)cc3)cc2c(=O)n1C	67.5	2.06µM*	-13.7%	x	4.6%	1.64µM*
SMILES	IL-1B inflam inh	DT40 TDP1 CPT	TGFb inhibitor	S-ASM inh	HepG2 tox	TDP1 cell noCPT
N#C/C(=C\c1cccnc1)C(=O)Nc1ccccc1[N+](=O)[O-]	42.9	u	5.0%	0.3%	-2.7%	-19.1%
CN(C)c1nc(OCCNC(=O)Nc2ccc(Cl)cc2)nc(N(C)C)n1	2.8	-16.5%	6.5%	-6.3%	-2.5%	-13.8%
O=C(/C=C/c1ccccc1)c1ccccc1	u	14.6µM*	u	-4.8%	-69.8%	-69.4%
c1ccc(Cn2nnc3c(N4CCN(Cc5ccc6c(c5)OCO6)CC4)ncnc32)cc1	-15.5	u	-2.5%	-3.4%	-19.3%	u
CCOC(=O)C1CCN(Cc2nc3ccc([N+](=O)[O-])cc3c(=O)n2-c2ccc(OC)cc2OC)CC1	26.9	u	-25.4%	-0.8%	-19.6%	u
CC(C)NC(=O)CS(=O)(=O)c1ccccc1	5.4	-1.8%	2.2%	3.6%	0.7%	-11.6%
COc1ccccc1Cc1nc2ccccc2nc1SCC(=O)N1CCC(C)CC1	x	16.4µM*	15.8µM*	x	-59.6%	9.2µM*
Cc1ccccc1CNC(=O)c1cc2cccc3c2n1CC(C)S3 (centres undefined)	x	u	0.0%	x	-25.3%	u
CC1(C(=O)NCCC#N)CCN1C(=O)Cc1ccc(-c2ccccc2)cc1 (centres undefined)	20.7	u	-9.7%	x	4.0%	u
Cc1nc(N2CCN(c3ccccn3)CC2)c2c(C)c(C(=O)N3CCN(c4ccccc4F)CC3)sc2n1	u	u	3.2%	-8.2%	5.1%	20.6µM*
CC(C)c1ccccc1OCCCCCN1CCOCC1	-2.9	1.5%	1.6%	7.0%	-16.4%	-6.7%
CCCc1nc2c(C)cc(Br)cn2c1Cc1ccccc1	74.4	u	-25.9%	x	-15.6%	u
COc1ccc(C(=O)C[n+]2ccccc2Cl)cc1	x	u	u	x	-54.0%	u
Nc1ccc2nc(-c3ccc(N)c(Cl)c3)[nH]c2c1	u	6.51µM*	u	232.1%	-42.1%	8.2µM*
COc1cc(-c2cc(C(=O)Nc3cc(S(=O)(=O)N4CCOCC4)ccc3C)c3ccccc3n2)cc(OC)c1OC	-4.5	16.4µM*	0.0%	1.9%	10.0%	11.6µM*
COc1ccc(NC(=O)c2c(C)oc3ccc(O)c(CN4CCC(C)CC4)c23)cc1	x	10.3µM*	-6.5%	x	-34.5%	14.6µM*
